What all share (assay): DAPPL (digital affinity profiling via proximity ligation, sequencing); 10 mM Tris-HCl pH 7.5, 50 mM NaCl, 1 mM DTT, 4% glycerol, room temperature, 30 min; GST-TFs on glutathione beads, 16-mer random dsDNA library, 0.1% formaldehyde crosslink after washing; high values mean tight binding
The target in one test is HSF1 (Homo sapiens, UniProt Q00613 1-529). The settings on record: protein: recombinant; tags: N-terminal GST; chain copies: 3; dsDNA, one strand shown. The gist of the method:
(§1)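 Human transcription factors were made in yeast as GST fusions, captured on glutathione beads and barcoded with DNA. With a tag-only sample included, the pool was incubated with 200 nmole of a random double-stranded 16-mer DNA library in Tris/NaCl/DTT/glycerol buffer at room temperature for 30 min, then crosslinked with 0.1% formaldehyde after washing, ligated by proximity, amplified and sequenced. For binding signal, each hexamer's read frequency for a factor is divided by its frequency for the tag-only sample.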

The target of the next test is T1, SPIC (Homo sapiens, UniProt Q8N5J4 1-248).
T1 sequence: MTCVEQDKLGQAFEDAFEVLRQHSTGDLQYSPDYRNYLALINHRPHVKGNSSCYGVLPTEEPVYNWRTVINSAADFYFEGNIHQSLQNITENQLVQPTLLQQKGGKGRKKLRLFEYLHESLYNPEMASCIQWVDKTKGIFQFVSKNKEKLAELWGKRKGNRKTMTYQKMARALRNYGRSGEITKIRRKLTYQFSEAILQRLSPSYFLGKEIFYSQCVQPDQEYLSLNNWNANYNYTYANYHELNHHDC
The settings on record: protein: recombinant; tags: N-terminal GST; dsDNA, one strand shown. In a few lines: as §1

In the next test the target is CRX (Homo sapiens, UniProt O43186 1-299). The settings on record: protein: recombinant; tags: N-terminal GST; dsDNA, one strand shown. In a few lines: as §1
CRX, sequence (O43186 whole entry): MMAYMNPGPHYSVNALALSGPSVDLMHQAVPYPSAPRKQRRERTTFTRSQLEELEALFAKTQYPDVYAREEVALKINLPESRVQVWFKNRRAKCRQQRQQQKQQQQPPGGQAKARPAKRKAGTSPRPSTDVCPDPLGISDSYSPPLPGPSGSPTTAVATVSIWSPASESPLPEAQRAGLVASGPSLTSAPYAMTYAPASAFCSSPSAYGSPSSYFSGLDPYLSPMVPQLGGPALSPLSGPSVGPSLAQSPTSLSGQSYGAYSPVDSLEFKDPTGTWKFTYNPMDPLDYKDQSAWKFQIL
In a further test the target is T2, ELK4 (Homo sapiens, UniProt P28324-2 1-405).
T2 sequence: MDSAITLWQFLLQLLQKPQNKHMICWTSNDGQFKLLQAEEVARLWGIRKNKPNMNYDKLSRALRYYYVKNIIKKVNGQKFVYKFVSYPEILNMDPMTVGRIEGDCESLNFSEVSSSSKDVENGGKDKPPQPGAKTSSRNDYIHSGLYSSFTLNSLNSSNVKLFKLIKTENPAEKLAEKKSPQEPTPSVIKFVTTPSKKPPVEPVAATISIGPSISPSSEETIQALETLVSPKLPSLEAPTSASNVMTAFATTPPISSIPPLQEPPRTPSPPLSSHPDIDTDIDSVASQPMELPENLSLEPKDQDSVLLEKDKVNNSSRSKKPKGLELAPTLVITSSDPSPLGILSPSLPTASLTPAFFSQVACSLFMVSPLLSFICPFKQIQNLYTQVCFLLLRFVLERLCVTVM
The settings on record: protein: recombinant; tags: N-terminal GST; dsDNA, one strand shown. The gist of the method: as §1

In the next test the target is T3, ELK1 (Homo sapiens, UniProt P19419 1-428).
T3 sequence: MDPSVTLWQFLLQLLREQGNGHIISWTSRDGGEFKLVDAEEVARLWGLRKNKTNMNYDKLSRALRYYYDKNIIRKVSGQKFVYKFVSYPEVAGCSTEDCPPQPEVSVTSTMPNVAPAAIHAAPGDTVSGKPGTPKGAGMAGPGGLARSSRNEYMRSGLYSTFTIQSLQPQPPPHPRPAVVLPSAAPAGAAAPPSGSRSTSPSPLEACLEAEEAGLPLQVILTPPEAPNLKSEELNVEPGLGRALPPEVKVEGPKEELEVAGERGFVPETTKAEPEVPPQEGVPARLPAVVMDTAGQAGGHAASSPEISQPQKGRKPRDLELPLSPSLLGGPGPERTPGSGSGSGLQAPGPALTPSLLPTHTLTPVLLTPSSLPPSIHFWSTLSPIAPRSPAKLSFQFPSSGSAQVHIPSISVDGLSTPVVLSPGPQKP
The settings on record: protein: recombinant; tags: N-terminal GST; dsDNA, one strand shown. The gist of the method: as §1

The target of the next test is T4, GABPA (Homo sapiens, UniProt Q06546 1-454).
T4 sequence: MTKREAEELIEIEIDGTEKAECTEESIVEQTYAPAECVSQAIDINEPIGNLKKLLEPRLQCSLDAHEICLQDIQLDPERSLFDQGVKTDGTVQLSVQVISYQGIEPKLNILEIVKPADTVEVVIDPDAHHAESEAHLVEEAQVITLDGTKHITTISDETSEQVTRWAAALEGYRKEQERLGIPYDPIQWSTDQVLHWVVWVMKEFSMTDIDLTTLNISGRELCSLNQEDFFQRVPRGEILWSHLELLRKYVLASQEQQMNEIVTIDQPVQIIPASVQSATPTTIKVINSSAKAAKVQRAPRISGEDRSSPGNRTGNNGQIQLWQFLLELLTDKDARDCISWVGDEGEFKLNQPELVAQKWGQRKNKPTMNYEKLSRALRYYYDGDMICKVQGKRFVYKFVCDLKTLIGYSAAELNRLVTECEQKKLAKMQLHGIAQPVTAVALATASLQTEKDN
The settings on record: protein: recombinant; tags: N-terminal GST; dsDNA, one strand shown. In a few lines: as §1

The target of the next test is T5, ERG (Homo sapiens, UniProt P11308 1-479).
T5 sequence: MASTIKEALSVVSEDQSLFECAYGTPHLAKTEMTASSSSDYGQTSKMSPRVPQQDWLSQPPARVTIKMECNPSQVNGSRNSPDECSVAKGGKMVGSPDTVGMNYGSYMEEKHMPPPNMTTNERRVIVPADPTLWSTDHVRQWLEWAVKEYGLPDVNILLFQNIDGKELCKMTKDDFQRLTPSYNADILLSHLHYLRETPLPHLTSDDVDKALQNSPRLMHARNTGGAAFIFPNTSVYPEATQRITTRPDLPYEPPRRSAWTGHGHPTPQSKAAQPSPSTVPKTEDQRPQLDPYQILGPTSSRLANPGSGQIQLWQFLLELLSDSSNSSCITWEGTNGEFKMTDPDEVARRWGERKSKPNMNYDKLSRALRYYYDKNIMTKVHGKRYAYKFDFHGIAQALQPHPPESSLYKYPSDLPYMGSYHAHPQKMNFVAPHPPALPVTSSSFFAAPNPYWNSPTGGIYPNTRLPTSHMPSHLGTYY
The settings on record: protein: recombinant; tags: N-terminal GST; dsDNA, one strand shown. The gist of the method: as §1

A further test deals with T6, EHF (Homo sapiens, UniProt Q9NZC4 1-300).
T6 sequence: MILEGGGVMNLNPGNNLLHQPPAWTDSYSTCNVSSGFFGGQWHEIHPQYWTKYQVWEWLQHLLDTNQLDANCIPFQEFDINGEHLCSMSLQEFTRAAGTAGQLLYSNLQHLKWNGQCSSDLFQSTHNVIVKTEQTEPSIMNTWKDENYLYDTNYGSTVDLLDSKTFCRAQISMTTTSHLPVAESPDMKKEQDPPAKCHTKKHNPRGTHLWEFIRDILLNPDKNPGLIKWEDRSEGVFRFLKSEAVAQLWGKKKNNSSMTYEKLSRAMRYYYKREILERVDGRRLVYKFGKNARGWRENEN
The settings on record: protein: recombinant; tags: N-terminal GST; dsDNA, one strand shown. In a few lines: as §1

The next test concerns the target ELF4 (Homo sapiens, UniProt Q99607 1-663). The settings on record: protein: recombinant; tags: N-terminal GST; dsDNA, one strand shown. In a few lines:
as §1

A further test has as its target T7, ETV7 (Homo sapiens, UniProt Q9Y603 1-341).
T7 sequence: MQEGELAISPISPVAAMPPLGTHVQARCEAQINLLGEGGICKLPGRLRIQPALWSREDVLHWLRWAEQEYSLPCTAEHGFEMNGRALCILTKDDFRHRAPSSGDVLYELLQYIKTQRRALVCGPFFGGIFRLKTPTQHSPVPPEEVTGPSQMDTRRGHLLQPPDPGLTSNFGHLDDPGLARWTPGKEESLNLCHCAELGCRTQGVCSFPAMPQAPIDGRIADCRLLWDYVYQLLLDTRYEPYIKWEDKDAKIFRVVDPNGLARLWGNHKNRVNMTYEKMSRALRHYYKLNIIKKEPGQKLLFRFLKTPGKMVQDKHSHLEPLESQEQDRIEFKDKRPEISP
The settings on record: protein: recombinant; tags: N-terminal GST; dsDNA, one strand shown. In a few lines:
as §1

In another test the target is T8, FEV (Homo sapiens, UniProt Q99581 1-238).
T8 sequence: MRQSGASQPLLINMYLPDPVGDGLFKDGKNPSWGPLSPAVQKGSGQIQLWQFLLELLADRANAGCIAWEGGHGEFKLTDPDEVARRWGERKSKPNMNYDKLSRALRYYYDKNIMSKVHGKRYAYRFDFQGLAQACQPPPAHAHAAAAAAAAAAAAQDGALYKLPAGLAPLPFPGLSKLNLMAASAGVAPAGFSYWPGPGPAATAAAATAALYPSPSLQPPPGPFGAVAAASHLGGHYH
The settings on record: protein: recombinant; tags: N-terminal GST; dsDNA, one strand shown. The gist of the method:
as §1

Another test has as its target T9, ELF5 (Homo sapiens, UniProt Q9UKW6-2 1-255).
T9 sequence: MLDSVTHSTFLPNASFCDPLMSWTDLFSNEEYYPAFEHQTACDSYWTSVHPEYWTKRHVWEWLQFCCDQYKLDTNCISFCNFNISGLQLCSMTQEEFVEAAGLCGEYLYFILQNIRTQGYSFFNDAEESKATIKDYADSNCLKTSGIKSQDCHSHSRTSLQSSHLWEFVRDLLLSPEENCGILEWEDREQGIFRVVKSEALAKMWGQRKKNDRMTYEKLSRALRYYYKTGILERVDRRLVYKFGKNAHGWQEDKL
The settings on record: protein: recombinant; tags: N-terminal GST; dsDNA, one strand shown. The gist of the method:
as §1

Another test deals with T10, ETV3 (Homo sapiens, UniProt P41162-2 1-143).
T10 sequence: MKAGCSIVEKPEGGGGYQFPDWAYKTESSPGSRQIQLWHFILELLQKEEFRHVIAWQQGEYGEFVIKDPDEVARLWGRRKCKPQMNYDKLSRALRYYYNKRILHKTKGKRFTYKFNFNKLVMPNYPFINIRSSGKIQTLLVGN
The settings on record: protein: recombinant; tags: N-terminal GST; dsDNA, one strand shown. The gist of the method: as §1

HSF1, sequence (Q00613 whole entry, the tested form may be a part): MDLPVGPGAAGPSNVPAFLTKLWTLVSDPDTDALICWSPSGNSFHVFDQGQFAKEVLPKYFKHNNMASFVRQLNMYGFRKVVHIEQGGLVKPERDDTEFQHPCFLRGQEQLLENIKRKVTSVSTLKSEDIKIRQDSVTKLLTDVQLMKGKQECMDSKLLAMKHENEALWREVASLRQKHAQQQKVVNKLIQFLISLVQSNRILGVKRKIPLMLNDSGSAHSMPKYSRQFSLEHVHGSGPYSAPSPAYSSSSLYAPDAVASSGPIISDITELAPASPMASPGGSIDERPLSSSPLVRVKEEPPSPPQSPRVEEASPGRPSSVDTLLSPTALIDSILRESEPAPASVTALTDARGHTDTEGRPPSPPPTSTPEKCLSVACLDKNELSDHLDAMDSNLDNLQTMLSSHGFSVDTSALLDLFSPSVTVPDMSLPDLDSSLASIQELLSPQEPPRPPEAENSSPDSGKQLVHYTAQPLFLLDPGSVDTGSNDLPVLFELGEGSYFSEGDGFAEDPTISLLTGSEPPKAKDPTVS
ELF4, sequence (Q99607 whole entry): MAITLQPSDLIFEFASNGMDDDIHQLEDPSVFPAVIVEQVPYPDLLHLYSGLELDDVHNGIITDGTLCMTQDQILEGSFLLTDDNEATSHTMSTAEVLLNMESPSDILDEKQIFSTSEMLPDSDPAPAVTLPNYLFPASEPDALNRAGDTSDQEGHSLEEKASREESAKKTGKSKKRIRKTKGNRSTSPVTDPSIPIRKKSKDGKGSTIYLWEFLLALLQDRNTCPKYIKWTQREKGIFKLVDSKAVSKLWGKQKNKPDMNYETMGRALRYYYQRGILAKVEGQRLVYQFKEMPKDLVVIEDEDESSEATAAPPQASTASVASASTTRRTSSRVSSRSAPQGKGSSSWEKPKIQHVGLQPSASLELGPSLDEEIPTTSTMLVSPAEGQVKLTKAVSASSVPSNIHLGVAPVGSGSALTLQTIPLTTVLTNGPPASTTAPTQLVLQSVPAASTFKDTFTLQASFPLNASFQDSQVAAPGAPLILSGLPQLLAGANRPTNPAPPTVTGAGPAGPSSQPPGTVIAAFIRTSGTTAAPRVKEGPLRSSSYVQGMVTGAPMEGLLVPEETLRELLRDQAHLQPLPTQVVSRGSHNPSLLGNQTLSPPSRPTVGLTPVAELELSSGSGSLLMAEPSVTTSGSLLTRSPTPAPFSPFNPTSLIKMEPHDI

As for TCGAAG, the binding signal with HSF1 was 1.57 fold enrichment (6-mer frequency, TF over GST control); with SPIC, 1.02 fold enrichment (6-mer frequency, TF over GST control); in the test with CRX it was 1.09 fold enrichment (6-mer frequency, TF over GST control).

Regarding AGAACT, the binding signal was 1.63 fold enrichment (6-mer frequency, TF over GST control) in the test with HSF1; 1.03 fold enrichment (6-mer frequency, TF over GST control) in the test with SPIC; 1.02 fold enrichment (6-mer frequency, TF over GST control) with CRX.

Turning to TTAGTG, the binding signal with HSF1 was 1.3 fold enrichment (6-mer frequency, TF over GST control); with ELK4, 1.11 fold enrichment (6-mer frequency, TF over GST control); in the test with CRX, 1.89 fold enrichment (6-mer frequency, TF over GST control).

For TCGGCT, the binding signal in the test with ELK1 is 1.02 fold enrichment (6-mer frequency, TF over GST control); with GABPA it was 1.03 fold enrichment (6-mer frequency, TF over GST control); in the test with ERG it was 1.09 fold enrichment (6-mer frequency, TF over GST control); with EHF it was 1.02 fold enrichment (6-mer frequency, TF over GST control); with HSF1, 1.15 fold enrichment (6-mer frequency, TF over GST control); with ELF4 it was 1.1 fold enrichment (6-mer frequency, TF over GST control). For the same sequence, the binding signal with CRX was 1.34 fold enrichment (6-mer frequency, TF over GST control); with ETV7 it was 1.05 fold enrichment (6-mer frequency, TF over GST control).

In the case of TCGAGT, in the test with GABPA, the binding signal was 1 fold enrichment (6-mer frequency, TF over GST control).

On to CGGATT, for which the binding signal is 1 fold enrichment (6-mer frequency, TF over GST control) with ERG; 1.44 fold enrichment (6-mer frequency, TF over GST control) with FEV; 1.01 fold enrichment (6-mer frequency, TF over GST control) with ELF5; 1.04 fold enrichment (6-mer frequency, TF over GST control) with ETV3.

For the origin of these results see PMC7862700, “An all-to-all approach to the identification of sequence-specific readers for epigenetic DNA modifications on cytosine”.
